Bioassay records deposited in PubChem BioAssay by several laboratories.
A selection: hits, their analogues and other compounds. The true share with any hit is near 3.9%.
PLCg1 inh – PLC-gamma1 enzyme inhibitors, primary screen, biochemical, fluorescence, purified enzyme | actives 0.84% (n = 370,000) | 1-phosphatidylinositol 4,5-bisphosphate phosphodiesterase gamma-1 (Homo sapiens), P19174 | AID 720700, 2013 | fluorogenic substrate | inhibition, % at 12.2 µM; in the data active = inhibition above about 9.5%
Target sequence (P19174 whole entry, looked up): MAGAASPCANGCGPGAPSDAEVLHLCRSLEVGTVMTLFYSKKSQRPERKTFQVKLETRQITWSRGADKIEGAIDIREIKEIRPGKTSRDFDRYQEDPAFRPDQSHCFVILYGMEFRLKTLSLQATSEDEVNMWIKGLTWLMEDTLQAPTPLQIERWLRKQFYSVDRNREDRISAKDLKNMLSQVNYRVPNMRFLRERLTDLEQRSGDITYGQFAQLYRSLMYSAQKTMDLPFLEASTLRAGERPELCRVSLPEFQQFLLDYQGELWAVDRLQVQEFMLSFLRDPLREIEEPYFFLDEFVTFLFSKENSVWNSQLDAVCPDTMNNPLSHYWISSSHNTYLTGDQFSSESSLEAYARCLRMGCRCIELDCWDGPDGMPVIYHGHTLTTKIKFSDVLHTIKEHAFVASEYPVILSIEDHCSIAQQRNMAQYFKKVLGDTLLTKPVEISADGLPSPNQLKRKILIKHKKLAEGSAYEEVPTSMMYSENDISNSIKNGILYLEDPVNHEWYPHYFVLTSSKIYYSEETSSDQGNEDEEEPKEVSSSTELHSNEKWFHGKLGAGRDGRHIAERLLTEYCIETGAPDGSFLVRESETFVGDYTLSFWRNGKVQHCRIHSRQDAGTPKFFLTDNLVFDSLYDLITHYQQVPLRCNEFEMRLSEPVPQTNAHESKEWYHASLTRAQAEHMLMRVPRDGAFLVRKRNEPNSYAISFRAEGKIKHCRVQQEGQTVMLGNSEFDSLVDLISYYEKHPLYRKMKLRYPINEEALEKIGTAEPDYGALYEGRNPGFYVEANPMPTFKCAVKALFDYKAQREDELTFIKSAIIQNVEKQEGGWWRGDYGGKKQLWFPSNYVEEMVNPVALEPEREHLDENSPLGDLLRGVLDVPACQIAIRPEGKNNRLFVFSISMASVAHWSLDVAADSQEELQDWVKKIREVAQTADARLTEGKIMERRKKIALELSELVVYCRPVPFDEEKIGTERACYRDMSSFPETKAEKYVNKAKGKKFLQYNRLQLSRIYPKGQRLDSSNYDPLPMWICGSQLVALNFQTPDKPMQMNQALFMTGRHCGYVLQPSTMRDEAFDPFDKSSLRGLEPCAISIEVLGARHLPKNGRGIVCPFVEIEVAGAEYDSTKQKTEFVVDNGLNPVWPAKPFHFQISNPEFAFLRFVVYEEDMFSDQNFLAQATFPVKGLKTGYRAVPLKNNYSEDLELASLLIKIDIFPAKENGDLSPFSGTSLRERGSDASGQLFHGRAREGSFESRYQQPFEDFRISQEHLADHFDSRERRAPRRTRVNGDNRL
CR mimetic SO – reduction of superoxide in aged yeast, primary screen, HTS; S. cerevisiae aged cells, superoxide DHE fluorescence; hits give low values; superoxide response (% of plate mean), % at 10 µM; actives 0.18% (n = 330,000);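 active = superoxide response under a set limit, about three screen SD below normal, cut at about 65% in these data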;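 also: yeast aged for seven days with compound at 30 °C before DHE staining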
sPLA2-III inh – human group III sPLA2 inhibitors, primary screen, biochemical, QFRET, BODIPY PC-A2 liposome substrate; QFRET BODIPY PC-A2 liposome hydrolysis, fluorescence; Group 3 secretory phospholipase A2 (Homo sapiens), Q9NZ20; actives 0.56% (n = 370,000); inhibition, % at 12.2 µM;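 active = inhibition above mean plus 3 SD of compounds lying within the high and low control bounds, cut at about 19% in these data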
HIF act – HIF pathway transcriptional activators, primary screen, cell-based, U2OS HRE-luciferase, luminescence. U2OS HRE-luciferase reporter; normalized: DMSO 0%, desferrioxamine 100%. activation, % at 7.5 µM (by protocol). actives 0.32% (n = 300,000). AID 1910, 2009;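 active = mean activation of at least 10% of the iron chelator positive control signal, with at least half of replicates also reaching 10%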
AHR activator – AHR activators, primary screen, cell-based, luminescence, luciferase reporter, human | activation, % at 5 µM | AHR-responsive luciferase reporter cells | AID 2796, 2010 | Aryl hydrocarbon receptor (Homo sapiens), P35869 | actives 2.5% (n = 320,000); in the data active = activation above about 47%
PLC-beta3 inh – human PLC-beta3 inhibitors, primary screen, biochemical, fluorescence; AID 720704, 2013; actives 0.18% (n = 370,000); 1-phosphatidylinositol 4,5-bisphosphate phosphodiesterase beta-3 (Homo sapiens), Q01970; inhibition, % at 12.2 µM; Purified PLC-beta3, fluorogenic substrate; in the data active = inhibition above about 11%
Hits are given with their value; - = inactive; . = not tested or not shown.

SMILES	PLCg1 inh	CR mimetic SO	sPLA2-III inh	HIF act	AHR activator	PLC-beta3 inh
O=S(=O)(Nc1cccc2ccccc12)c1ccccc1	-	-	-	-	-	-
CCOC(=O)CCC(NC(=O)c1ccc(Nc2nc3ccccc3nc2C(=O)OCC)cc1)C(=O)OCC (configuration not stated)	-	.	-	.	.	-
CC(Sc1ncnc2ccccc12)C(=O)Nc1ccc2c(c1)OCO2 (configuration not stated)	-	-	-	-	51	-
CC(C)(C)C1COc2ccccc2N1C(=O)c1ccccc1Cl (configuration not stated)	-	-	-	-	-	-
CC1CCN(C(=O)CCNS(=O)(=O)c2ccc(Br)cc2)CC1	-	-	-	.	-	-
Oc1nc(Nc2ccccc2)sc1/C=C1\C=Nc2ccccc21	-	-	-	-	147.0	-
CC(C)Oc1ccc(-c2cc(=O)[nH]c(=O)[nH]2)cc1	-	-	-	-	69	-
COc1ccc(CCNC(=O)COC(=O)CCC(=O)c2cccs2)cc1OC	-	-	-	.	-	-
COCCn1c(SCC(=O)Nc2ccc(F)cc2F)nc2c([nH]c3ccccc32)c1=O	-	-	-	-	70.8	-
CC1(C)O[C@@H]1COc1c2ccoc2cc2oc(=O)ccc12	-	-	-	-	70	-
O=C(NCc1ccccc1)C(=O)c1cn(CC(=O)N2CCOCC2)c2ccccc12	-	-	-	196.9	-	-
Cc1ccc(/C=C/C(=O)c2cc(Br)ccc2OC(=O)c2ccco2)cc1	-	-	-	-	-	-
CCc1nnc(N/N=C/c2ccccc2Cl)n1N	-	-	-	-	53	-
COc1ccc(NC(=O)CSc2nc(N)c(C(=O)Nc3ccc(N(C)C)cc3)s2)cc1	.	-	.	-	50	.
Cc1nc(-c2ccc3c(c2)OCO3)cs1	-	-	-	-	-	-
Cc1cc(C(=O)O)oc(=O)c1	-	-	-	219	-	-
COc1ccc([C@H](C#Cc2ccccc2)CC(=O)O)cc1OC1CCCC1	-	.	-	.	.	-
Cc1cc(C)cc(NC(=O)CC2Oc3ccc(C)cc3NC2=O)c1 (configuration not stated)	-	-	-	-	-	-
Nc1ccccc1NC(=O)c1ccccc1	-	-	-	25	-	-
Cc1nc(SCC(=O)N(CC(C)C)C2CCS(=O)(=O)C2)c(C#N)c(C)c1C (configuration not stated)	-	.	-	.	.	-
CC(C)CNC(=O)OCc1cn(Cc2ccccc2F)nn1	-	.	-	.	.	-
O=C(NN=C1c2ccccc2-c2ccccc21)c1ccccc1	-	-	-	-	59	-
CCOC(=O)C(C(=O)OCC)N(C#N)c1nc(SC)nc(N(C)C)n1	-	-	-	-	62	-
Cc1ccccc1NC(=O)Nc1ccc2c(c1)OCO2	-	-	-	-	68	-
O=C(CN1CCN(c2ccccn2)CC1)Nc1ccc([N+](=O)[O-])cc1C(=O)Nc1ccccc1F	-	-	-	-	48	-
SMILES	PLCg1 inh	CR mimetic SO	sPLA2-III inh	HIF act	AHR activator	PLC-beta3 inh
O=C(COC(=O)c1ccccc1NC(=O)c1ccco1)NC1CCS(=O)(=O)C1 (configuration not stated)	-	-	-	-	-	-
Cc1ccc(C(=O)C(c2ccccc2)N2Cc3ccccc3C2=N)cc1 (configuration not stated)	.	-	.	-	64.7	.
Cc1ccc(NC(=O)C2=CC(c3cccs3)=NS(=O)(=O)N2C)cc1	-	-	-	-	64	-
COc1cc2c3c(c1)C(C)=CC(C)(C)N3C(=O)C2=O	-	-	-	-	-	-
C[C@@]12C(=O)N(CC3CCCO3)CC(=O)N1[C@H]1c3cc(Cl)ccc3OC[C@@H]1[C@@H]2c1ccccc1 (some centres not stated)	10	-	-	.	-	-
COc1ccc(NC(=O)C2(C)Cc3c(-c4ccc(N(C)C)cc4)ccnc3O2)cn1 (configuration not stated)	-	.	-	.	.	-
C/C(=N\NC(=O)CNc1cccc(C)c1)c1ccc(Br)s1	-	-	-	-	71.2	-
CCCOc1ccccc1NC(=O)CC1Nc2ccccc2NC1=O (configuration not stated)	-	-	-	-	49	-
COc1ccccc1-c1nc2ccccc2nc1-c1ccccc1OC	-	-	-	-	-	-
CC1Cc2ccccc2N1C(=O)CSc1nnnn1Cc1ccccc1 (configuration not stated)	-	-	-	-	47.7	-
CC(C(=O)Nc1ccc(S(=O)(=O)N2CCCCC2)cc1)N1CCN(c2ccccn2)CC1 (configuration not stated)	.	-	.	-	-	.
COc1ccc(-c2nc(-c3ccccc3)c(-c3cccs3)[nH]2)cc1OC	-	-	-	-	81	-
ON=Cc1ccnc2ccccc12	-	.	-	.	.	-
COc1ccc(-c2nc(-c3cccs3)c(-c3cccs3)[nH]2)cc1OC	-	-	-	-	50	-
CCN(CC)c1ccc(/C=N/NC(=O)c2cccc(S(=O)(=O)N3CCOCC3)c2)c(O)c1	-	-	-	101.9	-	-
CCCNC(=O)c1cc(C2CCCCN2C(=O)OCC(C)C)on1 (configuration not stated)	-	.	-	.	.	-
CCc1ccc(NC(=O)c2cccnc2)cc1	-	-	-	-	54	-
COc1cc(-c2noc(C)c2C#Cc2ccc(N)cc2)cc(OC)c1OC	-	-	-	-	-	-
CN(C)c1ccc(NC(=O)CSc2nc(N)c(C(=O)Nc3ccc(N(C)C)cc3)s2)cc1	-	-	-	-	-	-
CN1C(=O)C2(c3ccccc31)c1c(oc3ccccc3c1=O)C(=O)N2CCO (configuration not stated)	-	-	-	-	-	-
O=S1(=O)CC2c3ccc(F)cc3CN2CN1C1CCCC1 (configuration not stated)	-	.	-	.	.	-
CCN(CC)CCN(C(=O)/C=C/c1cccs1)c1nc2ccc(Cl)cc2s1	-	-	-	-	-	-
CSC1=NSC2=NC(=O)/C(=C\c3coc4ccccc4c3=O)C(=N)N12	-	-	-	.	-	-
Cc1cccc(NC(=O)c2cc(Cl)nc3ccccc23)c1	-	-	-	-	62	-
COc1cccc(CNC(=O)CSc2nc3ccc(C)cc3[nH]2)c1	-	-	-	-	52.7	-
COc1ccc(OCc2cc(C(=O)NC3CCOC(C)(C)C3)no2)c2ccccc12 (configuration not stated)	-	-	-	-	67.1	-
COc1ccc(N=Nc2ccc3ccccc3c2)c(O)c1	-	-	-	-	48.7	-
O=C(CCn1nnc2ccccc21)N1CCN(Cc2ccc3c(c2)OCO3)CC1	-	.	-	.	.	-
C=CCN(C)CC/C=C1\c2ccccc2CSc2ccccc21	-	-	-	-	-	-
C#CCNC(=O)C[C@H]1C[C@@]2(C(=O)OC)C(=C[C@H](C(C)C)O[C@@H]2C2CC2)N(Cc2ccc(Cl)cc2Cl)C1=O	-	.	-	.	.	-
